# Inconclusive results are not listed. Where a call stands in place of a potency, no number is given. Activity calls are given as the source filed them. Unless noted, the call rests on the fitted dose curve; in most records, active means well fitted curve in the direction sought with a large enough effect; inconclusive means small, poorly fitted or top-dose-only effect, or another doubt; inactive means no such curve, though single readings can be large; an effect the other way counts as inactive or inconclusive.
# What was measured:
# Furin (Homo sapiens) = Furin (Homo sapiens) (UniProt P09958); test: Furin counterscreen qHTS for Zika virus inhibitors (AID 1347149); further: nearly all actives have a fitted effect of over 70% in size; further: potency means the concentration at half of the fitted maximal effect
# Summary of the method: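 Fluorogenic cleavage of BOC-RVRR-AMC (2 microM final, Km ~15 µM) was monitored (ex 340, em 450 nm) at 37C after 15 min RT preincubation of 5 nM furin with compounds in HEPES pH 7.0 buffer with CaCl2 and Triton X-100. Percent inhibition was fitted to a 4-parameter Hill curve.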
# [1] = Confirmatory screen GU Rhodamine qHTS for Zika virus inhibitors qHTS (AID 1347157); further: nearly all actives have a fitted effect of over 70% in size; further: potency means the concentration at half of the fitted maximal effect
# Summary of the method: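 In dose–response format, inhibition of unlinked protease (25 nM) was measured with 1.5 microM bis-peptide Rhodamine110 substrate. Aprotinin served as the intraplate control.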
# [2] = Confirmatory screen NINDS Rhodamine qHTS for Zika virus inhibitors (AID 1347161); further: nearly all actives have a fitted effect of over 60% in size; further: potency means the concentration at half of the fitted maximal effect
# Summary of the method: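 Percent inhibition, normalized to uninhibited and enzyme-free controls, is fitted to a 4-parameter Hill equation. Fluorescence change comes from a 15-min cleavage of 1.5 microM bis-peptide Rhodamine110 substrate by 25 nM linked NS2B-NS3 at room temperature.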
# [3] = Tertiary RLuc qRT-PCR qHTS assay for Zika virus inhibitors (AID 1347169); further: top concentration of the series differs between compounds; nearly all actives have a fitted effect of over 55% in size
# Summary of the method: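 Inhibition of ZIKV-RLuc replication in Vero cells, read as Renilla luminescence 1-1.5 hrs after live-cell substrate addition, following 48-72 hrs infection at MOI 1-2 in presence of compound.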
# [4] = target: Cytochrome P450 2D6 (Homo sapiens) (UniProt P10635); test: Cytochrome P450 family 2 subfamily D member 6 (CYP2D6) small molecule antagonists: luciferase biochemical (cell-free) qHTS assay (AID 1645840; active means well fitted curve in the direction sought with a large enough effect in the repeat runs; an effect the other way counts as inactive or inconclusive; further: potency means the concentration at half of the fitted maximal effect; nearly all actives have a fitted effect of over 55% in size)
# Summary of the method: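 P450-Glo luminescent screen: recombinant CYP2D6 enzyme–proluciferin substrate mix preincubated with compound 10 min at room temperature, then NADPH regeneration added for 1 h at room temperature. Detection reagent added for 20 min; luciferin light read as relative luminescence units.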
# [5] = target: Cytochrome P450 2C9 (Homo sapiens) (UniProt P11712); test: Cytochrome P450 family 2 subfamily C member 9 (CYP2C9) small molecule antagonists: luciferase biochemical (cell-free) qHTS assay (AID 1645842; active means well fitted curve in the direction sought with a large enough effect in the repeat runs; an effect the other way counts as inactive or inconclusive; further: potency means the concentration at half of the fitted maximal effect; nearly all actives have a fitted effect of over 55% in size)
# Summary of the method: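 Luminescence, after 20 min with luciferin detection reagent, reflected CYP2C9 turnover during a 1 h NADPH-driven reaction at 37C. Enzyme-substrate mix contained 0.4% bovine serum albumin and was preincubated with compound 10 min at room temperature.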
# [6] = target: Calcium and integrin-binding protein 1 (Homo sapiens) (UniProt Q99828); test: Primary qHTS for Identification of Calcium Integrin Binding Protein 1 (CIB1) Competitor (AID 1508620);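 further: GST tagged CIB1 binding a fluorescein labelled alphaIIb integrin peptide tracer; top concentration of the series differs between compounds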
# Summary of the method: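 CIB1-GST (1 uM final) and compound incubated 15 min at room temperature before adding FITC-alphaIIb peptide tracer (100 nM final). Competition for binding read by fluorescence polarization (ex 480, em 540) after another 15 min at room temperature.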
# [7] = ZIKV-mCherry secondary qHTS for Zika virus inhibitors (AID 1347158); further: top concentration of the series differs between compounds
# Summary of the method: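 After overnight seeding at 37 °C, Vero cells receive compound and then ZIKV-mCherry (MOI 1). Following 48-72 h infection, cells are fixed, counterstained with Hoechst, and imaged; percent infected cells is derived from an mCherry intensity cut-off of 450 RFU.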
# [8] = Confirmation and Secondary Assay for Modulators of Hemoglobin Beta Chain Splicing at IVS2 654 locus (AID 910);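 further: HeLa cells stably carrying EGFP split by mutant beta-globin IVS2-654 intron; per-well total GFP intensity by laser scanning cytometry after 2-day treatment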
# Summary of the method: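 Readout: per-well total peak green fluorescence (488 nm ex, 500–520 nm em) from objects 5–250 µm, reflecting correct splicing of an EGFP-654 reporter. Compounds were applied for 2 days at 37 °C to overnight-plated HeLa EGFP-654 cells; controls were DMSO and 500 nM IVS2-654 PNA.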
# [9] = Confirmation and Secondary Assay for Modulators of Hemoglobin Beta Chain Splicing at IVS2 705 locus (AID 930);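 further: HeLa cells stably expressing the EGFP-705 splicing reporter; GFP fluorescence per well restored by corrected splicing of the IVS2-705 intron in EGFP; series mostly up to about 46 µM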
# Summary of the method: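 Assay measures total GFP intensity per well in HeLa EGFP-705 cells after 2 days with compound; mis-splicing normally truncates EGFP, so fluorescence indicates corrected splicing.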
# [10] = target: Glutathione peroxidase 1 (Homo sapiens) (UniProt P07203); test: Primary qHTS Assay for Inhibitors of Recombinant Selenoprotein Glutathione Peroxidase 1 (GPX1) (AID 1845191); further: nearly all actives have a fitted effect of over 65% in size
# Summary of the method: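 10 nM GPX1 + cpd, 30 min RT; start w/ 1 mM GSH, 0.5 mM cumene hydroperoxide, 0.5 mM NADPH, 100 nM GR, 0.01% BSA; buffer 50 mM Tris-HCl pH 7.5, 2 mM EDTA, 150 mM NaCl; Fl 340/450, 0 & 15 min.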
# Sequence of Furin (Homo sapiens) (P09958 whole entry, looked up): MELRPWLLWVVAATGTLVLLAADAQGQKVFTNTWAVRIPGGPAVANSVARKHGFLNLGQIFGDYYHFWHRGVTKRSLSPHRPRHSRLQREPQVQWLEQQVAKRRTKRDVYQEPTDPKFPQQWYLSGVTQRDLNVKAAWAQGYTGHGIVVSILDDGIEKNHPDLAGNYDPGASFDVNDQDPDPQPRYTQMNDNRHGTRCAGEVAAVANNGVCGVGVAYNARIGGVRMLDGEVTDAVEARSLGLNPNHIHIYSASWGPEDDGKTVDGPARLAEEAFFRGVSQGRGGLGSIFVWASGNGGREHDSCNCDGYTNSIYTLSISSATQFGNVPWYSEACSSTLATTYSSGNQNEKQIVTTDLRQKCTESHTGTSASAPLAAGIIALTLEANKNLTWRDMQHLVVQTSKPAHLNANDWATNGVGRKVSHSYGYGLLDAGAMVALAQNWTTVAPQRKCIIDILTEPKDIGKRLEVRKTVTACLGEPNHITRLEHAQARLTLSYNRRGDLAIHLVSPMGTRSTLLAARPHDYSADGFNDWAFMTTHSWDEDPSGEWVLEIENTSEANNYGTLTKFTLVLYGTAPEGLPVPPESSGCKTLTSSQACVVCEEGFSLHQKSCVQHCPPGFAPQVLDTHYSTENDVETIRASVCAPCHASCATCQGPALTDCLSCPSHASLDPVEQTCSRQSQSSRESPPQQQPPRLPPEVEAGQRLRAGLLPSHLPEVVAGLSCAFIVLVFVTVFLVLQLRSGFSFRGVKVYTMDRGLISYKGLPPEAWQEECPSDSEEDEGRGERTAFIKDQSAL
# Sequence of Calcium and integrin-binding protein 1 (Homo sapiens) (Q99828 whole entry, looked up): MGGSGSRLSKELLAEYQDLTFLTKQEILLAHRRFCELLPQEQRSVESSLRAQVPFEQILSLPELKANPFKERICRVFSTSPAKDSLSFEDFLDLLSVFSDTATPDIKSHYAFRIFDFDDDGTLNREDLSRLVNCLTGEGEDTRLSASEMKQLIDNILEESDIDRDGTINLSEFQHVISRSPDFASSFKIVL
# Sequence of Glutathione peroxidase 1 (Homo sapiens) (P07203 whole entry, looked up): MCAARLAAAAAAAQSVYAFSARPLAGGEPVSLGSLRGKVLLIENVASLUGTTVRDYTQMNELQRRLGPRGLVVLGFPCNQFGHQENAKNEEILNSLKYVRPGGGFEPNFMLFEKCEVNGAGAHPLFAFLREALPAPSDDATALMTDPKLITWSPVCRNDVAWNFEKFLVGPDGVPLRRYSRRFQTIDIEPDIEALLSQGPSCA
# Sequence of Cytochrome P450 2D6 (Homo sapiens) (P10635 whole entry, looked up): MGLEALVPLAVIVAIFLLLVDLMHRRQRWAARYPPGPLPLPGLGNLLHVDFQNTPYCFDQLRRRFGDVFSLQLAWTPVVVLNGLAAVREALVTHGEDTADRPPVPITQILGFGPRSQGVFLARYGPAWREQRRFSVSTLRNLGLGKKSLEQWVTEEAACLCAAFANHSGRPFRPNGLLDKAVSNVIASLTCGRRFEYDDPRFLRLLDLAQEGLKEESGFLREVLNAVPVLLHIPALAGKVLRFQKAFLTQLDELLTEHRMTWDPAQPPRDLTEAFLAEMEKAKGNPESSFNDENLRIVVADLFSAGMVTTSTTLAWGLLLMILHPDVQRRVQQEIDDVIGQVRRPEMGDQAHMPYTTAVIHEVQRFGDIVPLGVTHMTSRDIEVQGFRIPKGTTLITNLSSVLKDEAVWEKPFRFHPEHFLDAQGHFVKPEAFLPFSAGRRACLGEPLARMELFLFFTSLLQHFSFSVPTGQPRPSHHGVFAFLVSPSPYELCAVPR
# Sequence of Cytochrome P450 2C9 (Homo sapiens) (P11712 whole entry, looked up): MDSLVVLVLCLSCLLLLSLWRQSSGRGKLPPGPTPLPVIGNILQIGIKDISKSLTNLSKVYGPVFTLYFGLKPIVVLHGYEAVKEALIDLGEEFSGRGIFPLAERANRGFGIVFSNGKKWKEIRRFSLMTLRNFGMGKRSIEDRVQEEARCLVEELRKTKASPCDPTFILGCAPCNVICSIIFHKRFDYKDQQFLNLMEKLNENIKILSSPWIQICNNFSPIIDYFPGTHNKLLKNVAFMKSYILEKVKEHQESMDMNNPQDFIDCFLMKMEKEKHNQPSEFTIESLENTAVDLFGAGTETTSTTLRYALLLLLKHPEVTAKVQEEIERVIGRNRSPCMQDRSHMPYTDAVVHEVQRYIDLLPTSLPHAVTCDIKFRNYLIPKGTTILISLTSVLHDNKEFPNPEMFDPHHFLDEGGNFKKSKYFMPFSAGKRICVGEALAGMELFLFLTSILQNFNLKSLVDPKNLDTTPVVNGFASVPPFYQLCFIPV
structure (smiles),measurement,setting,value
O=C(Nc1cccc(C(=O)OCc2cc(=O)n3c4c(sc3n2)CCCC4)c1)c1ccc(Cl)cc1,Potency,Furin (Homo sapiens),52.7 µM (active)
same,Potency,[1],inactive
same,Potency,[2],inactive
same,Potency,[3],inactive
COc1ccc(S(=O)(=O)c2c(Nc3cccc(Cl)c3)sc(C(=O)c3ccccc3)c2N)cc1,Potency,Furin (Homo sapiens),52.7 µM (active)
same,Potency,[1],inactive
same,Potency,[2],inactive
same,Potency,[3],inactive
O=C(Nc1ccc(-c2nc3ccccc3s2)c(O)c1)c1ccc(Br)cc1,Potency,Furin (Homo sapiens),inactive
same,Potency,[1],inactive
same,Potency,[2],inactive
same,Potency,[3],inactive
COC(=O)c1ccccc1NC(=O)CSc1nc(-c2ccccc2)cc(C(F)(F)F)n1,Potency,Furin (Homo sapiens),inactive
same,Potency,[1],inactive
same,Potency,[2],inactive
same,Potency,[3],inactive
Cc1csc2nc(COC(=O)c3ccccc3NC(=O)c3ccc(C(C)(C)C)cc3)cc(=O)n12,Potency,Furin (Homo sapiens),37.3 µM (active)
same,Potency,[1],inactive
same,Potency,[2],inactive
same,Potency,[3],inactive
COc1ccc(Nc2nnc(-c3ccc(C)c(S(=O)(=O)NCc4nc5ccccc5[nH]4)c3)c3ccccc23)cc1,Potency,Furin (Homo sapiens),inactive
same,Potency,[1],inactive
same,Potency,[4],4.25 µM (active)
same,Potency,[5],7.56 µM (active)
O=C(CSc1nnc(-c2cccc([S+](=O)([O-])NC3CCCC3)c2)n1-c1ccccc1)Nc1ccc(C(=O)O)cc1,Potency,Furin (Homo sapiens),inactive
same,Potency,[1],inactive
same,Potency,[3],inactive
O=C(OCC#CCSc1nnc(-c2ccc(F)cc2)o1)c1ccc(F)cc1,Potency,Furin (Homo sapiens),inactive
same,Potency,[1],inactive
same,Potency,[2],inactive
same,Potency,[3],inactive
same,outcome,[6],inactive
O=C1OCC2=C1C(c1cccc(Cl)c1)CC(=O)N2c1ccc(C(F)(F)F)cc1 (centres undefined),Potency,Furin (Homo sapiens),inactive
same,Potency,[1],inactive
same,Potency,[2],inactive
same,Potency,[3],inactive
O=c1oc2ccc3ccccc3c2cc1-c1nnc(Nc2cccc(C(F)(F)F)c2)s1,Potency,Furin (Homo sapiens),inactive
same,Potency,[1],inactive
same,Potency,[3],inactive
COc1ccc(/C=C(\C#N)c2nc(-c3cc4c(ccc5ccccc54)oc3=O)cs2)cc1O,Potency,Furin (Homo sapiens),inactive
same,Potency,[7],inactive
O=C(OCC#CCSc1nnc(-c2cc3ccccc3cc2O)o1)c1ccc(F)cc1,Potency,Furin (Homo sapiens),83.5 µM (active)
same,Potency,[1],inactive
same,Potency,[2],inactive
same,outcome,[6],inactive
O=C(OCC#CCSc1nnc(-c2cccc3ccccc23)o1)c1ccc(F)cc1F,Potency,Furin (Homo sapiens),46.9 µM (active)
same,Potency,[1],inactive
same,Potency,[2],inactive
same,Potency,[3],inactive
same,outcome,[6],inactive
O=C(CSc1ncccc1C(=O)Oc1ccccc1Cl)Nc1ccccc1Cl,Potency,Furin (Homo sapiens),inactive
same,Potency,[1],inactive
same,Potency,[2],inactive
same,Potency,[3],inactive
O=C(Nc1ccc(C(=O)OCc2cc(=O)n3c4c(sc3n2)CCCC4)cc1)c1ccc(Cl)cc1,Potency,Furin (Homo sapiens),46.9 µM (active)
same,Potency,[1],inactive
same,Potency,[3],inactive
COc1ccc(S(=O)(=O)c2cc(NS(=O)(=O)c3ccc(Cl)cc3)c(C)c(C)c2O)cc1,Potency,Furin (Homo sapiens),inactive
same,Potency,[1],inactive
same,Potency,[2],inactive
same,Potency,[3],inactive
CCCCc1nn2c(=O)cc(COC(=O)c3ccc(NC(=O)c4cccc(OC)c4)cc3)nc2s1,Potency,Furin (Homo sapiens),41.8 µM (active)
same,Potency,[1],inactive
same,Potency,[3],inactive
COCCOC(=O)c1c(C)n(S(=O)(=O)c2ccc(C)cc2)c2ccc(NS(=O)(=O)c3ccc(C)cc3)cc12,Potency,Furin (Homo sapiens),inactive
same,Potency,[1],inactive
same,Potency,[2],inactive
same,Potency,[3],inactive
O=C(OCC#CCSc1nnc(-c2cccc3ccccc23)o1)c1ccc(OC(F)F)cc1,Potency,Furin (Homo sapiens),41.8 µM (active)
same,Potency,[1],inactive
same,Potency,[2],inactive
same,outcome,[6],inactive
O=C(OCC#CCSc1nnc(-c2cccc3ccccc23)o1)c1sc(Cl)c(Cl)c1Cl,Potency,Furin (Homo sapiens),14.8 µM (active)
same,Potency,[1],inactive
same,Potency,[2],inactive
same,Potency,[3],inactive
same,outcome,[6],inactive
O=C(OCC#CCSc1nnc(-c2cccc3ccccc23)o1)c1cccc(C(F)(F)F)c1,Potency,Furin (Homo sapiens),37.3 µM (active)
same,Potency,[1],inactive
same,Potency,[2],inactive
same,Potency,[3],inactive
same,outcome,[6],inactive
CC(C)c1nn2c(=O)cc(COC(=O)c3ccc(NC(=O)c4ccccc4Cl)cc3)nc2s1,Potency,Furin (Homo sapiens),inactive
same,Potency,[1],inactive
same,Potency,[3],inactive
O=S(=O)(Nc1ccc(O)c(NS(=O)(=O)c2ccccc2)c1)c1ccccc1,Potency,Furin (Homo sapiens),inactive
same,Potency,[1],inactive
same,Potency,[2],inactive
same,Potency,[3],inactive
same,outcome,[6],inactive
O=C(OCC#CCSc1nnc(-c2ccccc2F)o1)c1ccc(F)cc1,Potency,Furin (Homo sapiens),inactive
same,Potency,[1],inactive
same,Potency,[2],inactive
same,Potency,[3],inactive
same,outcome,[6],inactive
COc1ccc(S(=O)(=O)c2c(O)c(C)cc(NS(=O)(=O)c3ccc(Cl)cc3)c2C(C)C)cc1,Potency,Furin (Homo sapiens),inactive
same,Potency,[1],inactive
same,Potency,[3],inactive
N#C/C(=C\c1ccc(Cl)cc1)c1nc(-c2cc3c(ccc4ccccc43)oc2=O)cs1,Potency,Furin (Homo sapiens),inactive
same,Potency,[1],inactive
same,Potency,[2],inactive
same,Potency,[3],inactive
O=C(OCC#CCSc1nnc(-c2cccc3ccccc23)o1)c1cc(F)c(F)c(F)c1,Potency,Furin (Homo sapiens),46.9 µM (active)
same,Potency,[1],inactive
same,Potency,[2],inactive
same,Potency,[3],inactive
same,outcome,[6],inactive
NC(Cc1cc(I)c(Oc2cc(I)c(O)c(I)c2)c(I)c1)C(=O)O (centres undefined),outcome,[8],inactive
same,outcome,[9],inactive
same,Potency,Furin (Homo sapiens),inactive
same,Potency,[1],31.6 µM (active)
same,Potency,[2],22.4 µM (active)
same,Potency,[3],inactive
same,Potency,[10],inactive
O=C(OCC#CCSc1nnc(-c2cccc3ccccc23)o1)c1ccc(SC(F)(F)F)cc1,Potency,Furin (Homo sapiens),52.7 µM (active)
same,Potency,[1],inactive
same,Potency,[2],inactive
same,Potency,[3],inactive
same,outcome,[6],inactive

# Source: PubChem BioAssay (NCATS)
